BCLXL inh: inhibitors of human Bcl-xL, primary screen, biochemical, fluorescence polarization, HTS; GST-Bcl-xL / FITC-Bim BH3 peptide fluorescence polarization; inhibition, % at 10.9 µM; 0.7% of 320,000 active;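 active means inhibition above the mean of all tested compounds plus 3 SD, cutoff set per campaign, cut at about 30% in these data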;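 further: inhibitors lower millipolarization by displacing the labeled peptide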
GLD-1 RNA inh: GLD-1/TGE RNA complex disruptors, primary screen, biochemical, fluorescence polarization; Female germline-specific tumor suppressor gld-1 (Caenorhabditis elegans), Q17339; purified GLD-1 + fluorescein TGE RNA; inhibition, % at 5.96 µM; 0.44% of 320,000 active; AID 2280, 2010;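 active means percent inhibition above a per-plate cutoff, the plate mean of test compounds plus 3 SD, cut at about 30% in these data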
IDE act: human IDE activators in live cells, primary screen, fluorescence polarization, HEK cells, FAbeta-B substrate; 0.073% of 340,000 active; activation, % at 5.96 µM; FAbeta-B cleavage; 0% vehicle, 100% cell-free pure enzyme wells;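 active means activation above the mean of all tested compounds plus 3 SD, set per screening campaign, cut at about 17% in these data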
IDE inh: human IDE inhibitors in live cells, primary screen, fluorescence polarization, HEK cells, FAbetaB substrate | Insulin-degrading enzyme (Homo sapiens), P14735 | FAbetaB cleavage | inhibition, % at 5.59 µM | 0.41% of 320,000 active | AID 434962, 2010;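 active means percent inhibition above the average of all tested compounds plus 3 SD, set per screening campaign, cut at about 16% in these data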;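 further: IDE supplied by intact live HEK cells; FP after avidin binding of uncleaved biotin substrate so inhibition keeps polarization high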
MEX-5 binding: MEX-5 zinc finger RNA-binding disruptors – biochemical, C. elegans, fluorescence polarization, MLPCN library, primary screen; MEX-5/FITC-TCR2 RNA binding; hits give low values; 0.38% of 300,000 active; Zinc finger protein mex-5 (Caenorhabditis elegans), Q9XUB2; activity score (negative = inhibition of binding), % at 10 µM; AID 1832, 2009;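 active means inhibition past about -25% in most replicates, and total fluorescence under double the plate's negative control median, limit read from the data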
MCL1-BIM inh: inhibitors of MCL1 binding to BIM-BH3, primary screen, biochemical, fluorescence polarization | Induced myeloid leukemia cell differentiation protein Mcl-1 (Homo sapiens), Q07820 | GST-MCL1 / FITC-Bim-BH3 fluorescence polarization | inhibition, % at 10.9 µM | 0.68% of 320,000 active | AID 2057, 2009;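 active means inhibition above the mean inhibition of all tested compounds plus 3 SD, set per campaign, cut at about 40% in these data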;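 further: higher means more loss of mP so more displacement of Bim peptide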
Target sequence (Q07820 whole entry, looked up): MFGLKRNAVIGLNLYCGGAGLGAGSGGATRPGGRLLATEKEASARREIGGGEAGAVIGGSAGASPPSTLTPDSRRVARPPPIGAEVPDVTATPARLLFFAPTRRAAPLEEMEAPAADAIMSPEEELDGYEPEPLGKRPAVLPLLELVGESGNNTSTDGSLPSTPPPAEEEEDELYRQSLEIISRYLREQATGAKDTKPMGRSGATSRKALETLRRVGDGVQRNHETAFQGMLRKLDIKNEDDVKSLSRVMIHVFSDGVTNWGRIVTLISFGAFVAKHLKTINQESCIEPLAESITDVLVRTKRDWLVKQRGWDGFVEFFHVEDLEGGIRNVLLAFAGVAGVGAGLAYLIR
Each line names hits and unclear results; the compound was inactive in the other large screens. An excerpt weighted towards active compounds, which were near 1.5% of everything screened.

CC(=O)N(C)c1ccc(N=NC2C(=O)N(C(N)=S)N=C2C)cc1 (stereo not given)	MEX-5 binding -25.6
COc1cccc(/C=C2\SC(=S)N(NS(=O)(=O)c3ccccc3)C2=O)c1OC	none
COc1ccc2o/c(=N\O)c(C(=O)Nc3ccccc3OC)cc2c1	IDE inh 28
O=C(c1ccc(F)cc1)N1CCN(Cc2ccccc2)CC1	none
c1ccc(C2CC(c3ccccc3)n3c(nc4ccccc43)N2)cc1 (stereo not given)	none
O=c1[nH]c(/C=C\c2ccc(O)c(O)c2)nc(O)c1[N+](=O)[O-]	MEX-5 binding -30 (no result: BCLXL inh, GLD-1 RNA inh, IDE inh, MCL1-BIM inh)
Nc1c(S(=O)(=O)c2ccccc2)c2nc3ccccc3nc2n1Cc1ccco1	GLD-1 RNA inh 46.6
O=C(NCC1CC1)c1cccc2c1C(=O)c1ccc(N3CCCC3)cc1S2(=O)=O	GLD-1 RNA inh 43.6 (no result: BCLXL inh, MEX-5 binding, MCL1-BIM inh)
COc1ccc(-n2nc(C(=O)NCC(=O)NCCCN3CCOCC3)c3ccccc3c2=O)c(OC)c1	none
N=c1c(S(=O)(=O)c2ccc(Cl)cc2)cc2c(=O)n3ccccc3nc2n1CCc1ccccc1	MEX-5 binding -63.0
Cn1c(CNc2ccc(Cl)cc2)nc2ccccc21	none
O=C(Cc1ccccc1)c1ccccc1C(=O)N1CCCCC1	none
O=C(O)c1cc(S(=O)(=O)N2CCCCC2)ccc1N1CCCCC1	none (no result: MEX-5 binding)
OC1(c2cccc(C(F)(F)F)c2)CCN(c2ncnc3c2[nH]c2ccc(F)cc23)CC1	none (no result: BCLXL inh, GLD-1 RNA inh, IDE inh, MEX-5 binding, MCL1-BIM inh)
O=C(NNC(=O)c1ccccc1F)c1ccco1	none
Cc1nn(-c2ccccc2)c2nc(C(F)F)cc(C(F)F)c12	none (no result: MEX-5 binding)
Cc1ccc(S(=O)(=O)c2c(N)n(CCN3CCOCC3)c3nc4ccccc4nc23)cc1C	none
CC1(C)CC(=O)C2=C(C1)N(c1cccc(O)c1)C1=C(C2)C(=O)CC(C)(C)C1	BCLXL inh 81.1, GLD-1 RNA inh 40.2, MCL1-BIM inh 74.5
Cc1cc(=O)oc2c(CN3CC(C)OC(C)C3)c(O)c(Cl)cc12 (stereo not given)	none
Cc1cccn2c(=O)c3cc(C(=O)NCc4ccco4)c(=N)n(CCc4ccccc4)c3nc12	BCLXL inh 32.5 (no result: MEX-5 binding)
CS(=O)(=O)Nc1ccc(C(=O)NCCc2ccccc2)cc1	BCLXL inh 145
Oc1ccc(/C=N/N2CCOCC2)c(O)c1O	MEX-5 binding -47.2
CC(=O)N1CCc2c(sc(NC(=O)c3ccc4c(c3)OCCO4)c2C#N)C1	none
O=C(NCC1CCCO1)c1nn2c(C(F)(F)F)cc(-c3cc(Br)cs3)nc2c1Br (stereo not given)	MEX-5 binding -53
O=c1c2ccccc2oc2ccc(NCCCn3ccnc3)cc12	MEX-5 binding -27.2
O=C(N/N=C/C=C/c1ccc([N+](=O)[O-])cc1)c1cccs1	MEX-5 binding -72.0
Cc1ccc2[nH]c3c(c2c1)CN(C(=O)CN1CCN(C(=O)c2ccco2)CC1)CC3	BCLXL inh 47.9, GLD-1 RNA inh 31.5, MEX-5 binding inconclusive (no result: IDE act)
CCC1c2ccc(C)n2CCN1C(=O)Nc1cc(Cl)ccc1OC (stereo not given)	BCLXL inh 56.3, GLD-1 RNA inh 38.2, MCL1-BIM inh 53.4
C/C(=N\NC(=O)C(=O)Nc1cccc(Cl)c1C)c1ccncc1	none
C=CCO/N=C(/CCC)C1=C(N)CC(C)(C)CC1=O	none
CCCOc1ccc(C(F)(F)F)cc1NC(=O)CCc1c(C)noc1C	none (no result: MEX-5 binding)
Cc1cccc(-c2nc(CNC(=O)c3ccco3)cs2)c1	none
N=c1c(C(=O)NCc2ccco2)cc2c(=O)n3ccccc3nc2n1Cc1ccccc1	BCLXL inh 37.6, MCL1-BIM inh 48.2
N=c1c(S(=O)(=O)c2ccc(Cl)cc2)cc2c(=O)n3ccccc3nc2n1C1CCCCC1	MEX-5 binding -45.8
CC1=NN(C(N)=S)C(=O)C1N=Nc1ccc(S(N)(=O)=O)cc1 (stereo not given)	MEX-5 binding -68.7
Cc1[nH][nH]c(=O)c1C(c1ccc(-c2ccccc2C(=O)O)o1)c1c(C)[nH][nH]c1=O	MEX-5 binding -35.0

Bioassay records from PubChem.
